Shown are actives, neighbours in structure and some others; about 2% of the full set was active somewhere.
EP2 mod = EP2 receptor modulators, cAMP readout, primary screen, cell-based, HTRF cAMP, PGE2 stimulation | Prostaglandin E2 receptor EP2 subtype (Homo sapiens), P43116 | EP2-expressing cells, cAMP HTRF FRET, PGE2 co-stimulation | induction, % at 25 µM | 260,000 tested, 0.83% active | AID 940, 2007;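 active = compounds whose cAMP rise, as percent of the full-agonist control response, exceeds 60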;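 also: rat C6 glioma line stably carrying human EP2 under a CMV promoter; the protocol text gives 20 µM as final concentration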
Target sequence (P43116 whole entry, looked up): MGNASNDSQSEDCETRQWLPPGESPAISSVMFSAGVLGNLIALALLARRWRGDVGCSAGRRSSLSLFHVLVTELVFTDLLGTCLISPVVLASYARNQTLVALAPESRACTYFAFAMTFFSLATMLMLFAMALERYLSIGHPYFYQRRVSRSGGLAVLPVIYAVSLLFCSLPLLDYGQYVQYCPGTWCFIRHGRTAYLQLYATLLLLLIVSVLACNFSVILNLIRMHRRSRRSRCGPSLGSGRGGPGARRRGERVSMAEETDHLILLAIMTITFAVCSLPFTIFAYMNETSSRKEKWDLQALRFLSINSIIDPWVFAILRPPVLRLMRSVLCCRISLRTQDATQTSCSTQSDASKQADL
CHT inh = inhibitors of human choline transporter CHT. High affinity choline transporter 1 (Homo sapiens), Q9GZV3. CHT-expressing cells, membrane potential dye, choline response; active compounds read low. B-score at 10 µM. 310,000 tested, 0.86% active;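 active = B-score over 3 SD under the library average, and starting fluorescence ratio not unusually high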;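 also: choline stimulus applied at its EC90 after an EC20 pre-addition; B-score computed on integrated fluorescence ratio after choline addition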
CHT PAM = CHT positive allosteric modulators, primary screen, cell-based, membrane potential dye, choline EC20. CHT-expressing cells; active compounds read high; LV-AA mutant CHT in HEK293 cells. 310,000 tested, 0.49% active. AID 488977, 2010. B-score at 10 µM. High affinity choline transporter 1 (Homo sapiens), Q9GZV3;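 active = initial fluorescence not abnormally high and integrated response B-score, plate-corrected, over 3 SD above library mean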
PGE2 EP2 inh = human EP2 receptor antagonists, primary screen, TR-FRET cAMP, C6 glioma cells; Prostaglandin E2 receptor EP2 subtype (Homo sapiens), P43116; AID 1422, 2008; inhibition, % at 25 µM; C6 glioma cells expressing human EP2; cells stimulated with saturating PGE2; 260,000 tested, 0.52% active;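 active = percent inhibition above 40 after rounding to a whole number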;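 also: rat C6 glioma host cells with rolipram phosphodiesterase inhibitor present; the protocol text gives 20 µM as final concentration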
CHT block conf = CHT inhibitors, confirmation, cell-based, membrane potential dye, duplicate; shares compounds with CHT inh; CHT-expressing cells, choline membrane potential dye; LV-to-AA substituted CHT, HEK293 cells; CHT activity remaining % of control (active compounds read low), % at 10 µM; 2,400 tested, 70% active; AID 493221, 2011;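 active = choline transporter activity left, mean of duplicates at 10 µM, below buffer-only control mean minus 3 SD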;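 also: depolarization triggered by choline at its EC90 following an EC20 pre-addition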
HEK293 CHT ctr = membrane potential effects in parental HEK293, counter-screen for CHT inhibitor project, cell-based, membrane potential dye; AID 493222, 2011; shares compounds with CHT inh; membrane potential ratio readout (active if shifted either direction beyond buffer ±3SD; no single direction) at 10 µM; choline response; active = decrease or increase beyond buffer ±3SD; 2,400 tested, 4% active;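 also: parental cells lack the transporter so any hit is non-specific; ratio is peak minus trough fluorescence over baseline after EC90 choline challenge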
A number is an active result; . = inactive; / = no result shown.

SMILES	EP2 mod	CHT inh	CHT PAM	PGE2 EP2 inh	CHT block conf	HEK293 CHT ctr
O=[N+]([O-])c1cc(-c2ncccn2)c([N+](=O)[O-])s1	.	-6.31	.	.	48.5%	.
CC(/C=C1\SC(=S)N(CC(=O)O)C1=O)=C\c1ccccc1	.	-6.03	.	.	40.4%	.
CC1=NN(c2nc(-c3ccc(C)cc3)cs2)C(=O)C1N=Nc1ccc2ccccc2c1 (stereo unspecified)	.	.	.	.	/	/
CC(=O)NC(Cc1cccc(F)c1)C(=O)NC1CCN(C(=O)c2cccc(C)c2)CC1 (stereo unspecified)	.	-7.8	.	.	.	.
O=c1[nH]c(=O)n(-c2ccc(F)cc2)c2c1C(C(F)(F)F)(C(F)(F)F)N=C(c1ccc(F)cc1)N2	.	-6.96	.	.	54.3%	.
Cc1ccc(CN(C(=O)c2ccco2)C(C(=O)NC2CCCC2)c2ccco2)cc1 (stereo unspecified)	.	/	/	.	/	/
COCCNC(=O)C(=O)NNC(=O)CCc1ccccc1	.	-5.5	.	.	.	.
COc1ccc(NC(=O)CN2C(=O)C3CCCCN3C(=O)c3ccccc32)cc1 (stereo unspecified)	.	/	/	.	/	/
Cc1cc(/C=N/NC(=O)c2c(Br)cnn2C)c(C)n1-c1cccc(Br)c1	.	.	.	.	/	/
CCc1nnc(NS(=O)(=O)c2ccc(NC(=O)c3cc(Cl)ccc3Cl)cc2)s1	.	-6.07	.	.	30.2%	.
COc1cccc(NC(=O)CSc2nc3sc4c(c3c(=O)[nH]2)CCC4)c1	.	/	/	.	/	/
CN(/N=C/c1ccccc1O)c1ccc2ccccc2n1	.	/	/	.	/	/
N#Cc1ccsc1NC(=O)c1cccc([N+](=O)[O-])c1	.	.	.	.	/	/
Cc1ccc(C(=O)O)cc1N=Cc1cc(Br)cc(Br)c1O	.	-6.2	.	.	59%	.
COC(=O)C(C)Sc1nc2c(c(=O)[nH]c(=O)n2C)n1CCCc1ccccc1 (stereo unspecified)	.	-9.3	.	.	21%	.
N=C1CCCN1CC(=O)c1ccc(Br)cc1	.	-19.2	.	.	1.5%	.
Cc1cc(=O)[nH]c(NC2CCN(S(=O)(=O)c3ccc(C(F)(F)F)cc3)CC2)n1	.	/	/	.	/	/
COc1cccc(-c2cc(-c3cccnc3)nc(N)c2C#N)c1	.	-7.3	.	.	.	.
Cc1ccc(Cl)cc1N1CCN(C(=O)Cc2c(C(=O)O)[nH]c3ccc(Cl)cc23)CC1	.	-7.65	.	.	55.2%	.
Cc1csc(NC(=O)CCN2C(=O)c3ccccc3S2(=O)=O)n1	.	-5.93	.	.	69.3%	.
Cc1ccc2[nH]c(=O)c(CN(Cc3ccccc3)Cc3nnnn3C3CCCC3)cc2c1	.	.	.	.	/	/
Cc1cccc(N=Cc2cc(Br)cc(Cl)c2O)c1	.	-7.83	.	.	57.0%	.
CC(NC(=O)/C(C#N)=C/c1ccco1)c1ccccc1 (stereo unspecified)	.	.	.	.	/	/
COc1ccccc1NS(=O)(=O)c1cc(C(=O)NCc2cccnc2)ccc1C	/	.	.	/	/	/
N#Cc1ccc(C2=NC(C(F)(F)F)(C(F)(F)F)c3c(n(Cc4ccco4)c(=O)[nH]c3=O)N2)cc1	.	-10.8	.	.	56.5%	.
SMILES	EP2 mod	CHT inh	CHT PAM	PGE2 EP2 inh	CHT block conf	HEK293 CHT ctr
CC[C@@H](C)C(NC(=O)OC(C)(C)C)c1cn([C@@H](CCCCNC(=O)OC(C)(C)C)C(=O)N2CCN(C(=O)OC(C)(C)C)CC2)nn1 (stereo partly specified)	.	-10.8	.	.	.	.
C=CCn1c(N2CCC(C(=O)NCCc3c[nH]c4ccc(C)cc34)CC2)nc2ccccc21	.	/	/	.	/	/
O=c1ccc(-c2ccc3c(c2)OCCO3)nn1C[C@@H]1CCCN1	.	/	/	/	/	/
COc1ccccc1C(=O)OCC(=O)Nc1ccccc1OC(F)F	.	-7.83	.	.	.	.
O=C(COC(=O)c1ccco1)NC(c1ccccc1)c1ccccc1	.	-14	.	.	.	.
C=CCOc1c(Br)cc(/C=N/O)cc1OCC	.	.	.	.	/	/
Cc1cc(=O)[nH]c(SCC(=O)/C=C2\N(C)c3ccccc3C2(C)C)n1	.	-5.02	.	.	69.1%	.
CC1(C)CC(=O)/C(=C(\O)CCCN2C(=O)c3ccccc3C2=O)C(=NCC(=O)O)C1	.	-5.4	.	.	.	.
COC(=O)c1sc(NC(=O)c2c(F)cccc2F)c(C#N)c1C	.	.	.	.	/	/
COc1ccc(S(=O)(=O)N2CCN(CCc3ccccc3)CC2)c(OC)c1	/	-5.46	.	/	48.4%	.
COc1ccccc1CNC(=S)Nc1cc(C)ccc1C	.	.	.	.	/	/
O=C(O)c1ccccc1NSc1ccccc1[N+](=O)[O-]	.	-5.41	.	.	62.2%	.
Cc1nc2ccccc2c(=O)n1/N=C/c1ccco1	.	.	.	.	/	/
Oc1c(Br)cc(Br)c(/C=N/n2c(-c3ccccc3)n[nH]c2=S)c1Br	/	-6.8	.	/	48%	.
O=C(NC1CCCCCCC1)NC1CCCCC1	.	-5.67	.	.	.	.
CCCC(c1nnnn1C(C)(C)C)N1CCN(c2ccccc2OC)CC1 (stereo unspecified)	.	/	/	.	/	/
O=C(Nc1ccc(S(=O)(=O)Nc2ccccn2)cc1)c1cccc(Cl)c1	/	.	.	/	/	/
CCOC(=O)C(=Cc1c[nH]c2ccc(S(=O)(=O)N(C)C)cc12)C(=O)OCC	.	-6.41	.	.	32.9%	.
COc1ccc(-n2c(SCC(=O)NC3CCCCC3)nnc2-c2ccccc2OC)cc1	.	/	/	.	/	/
Cc1ccc(CN(CCCn2ccnc2)Cc2nc3ccccc3[nH]2)o1	.	/	/	.	/	/
CCOCCCNC(=O)/C(C#N)=C/c1ccc([N+](=O)[O-])o1	.	-7.02	.	.	58.1%	.
CCc1ccc2nc(SCC(=O)Nc3ccccc3C(F)(F)F)c(C#N)cc2c1	.	/	/	.	/	/
Fc1cccc(-c2cc3nc4c(c(N5CCC6(CC5)OCCO6)n3n2)CCCC4)c1	.	-7.8	.	.	.	.
Cn1ccnc1SCC(=O)N1CCN(S(=O)(=O)c2ccccc2)CC1	.	-5	.	.	.	.
COc1ccc(N2CCN(CC(=O)c3c(C)n(C)c4ccc(OC)cc34)CC2)cc1	.	.	.	.	/	/
CC[N+]1(CC)CC2=Cc3c(ccc4ccccc34)C(C)C2C1 (stereo unspecified)	.	-6	.	.	60%	.
O=C(Cc1cccs1)Nc1ccc(S(=O)(=O)NCC2CCCO2)cc1 (stereo unspecified)	.	/	/	.	/	/
Cc1cc(=O)n(C)c(=O)n1CCCCCOc1cccc([N+](=O)[O-])c1	.	.	.	.	/	/

Screening results (PubChem)
